Test results reported in PubChem BioAssay (NCI).
The panel holds about 83,000 compounds, 20% with a hit somewhere; the sample as a whole holds those more often.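 Each cell line was grown in a 96-well plate and treated with one concentration of compound for 48 hours. Values below 10 were considered active.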 Values without a mark were called inactive. Activity calls are given as the source filed them.

Test system: MALME-3M melanoma
Assay: NCI-60 one-dose screen, 48 h (100 = growth as untreated, 0 = no growth, -100 = all killed)
Conditions: 10 µM unless noted

SMILES | growth
CCOc1ccccc1/C=N\Nc1ccc(S(=O)(=O)c2ccc(N/N=C/c3ccccc3OCC)cc2)cc1 | 98%
Nc1ccc(Cl)c([N+](=O)[O-])c1 | 119%
Oc1ccc(N=Nc2nccs2)c(O)c1 | 92.9%
O=C(N[C@@H]1CCCc2ccccc21)[C@H](CCC(=O)N1CCN(C2CCCCC2)CC1)N1C(=O)[C@@H](N2C(=O)OC[C@@H]2c2ccccc2)[C@H]1/C=C/c1ccccc1 | -41.1% (active)
Cc1ccc(NC(=S)/N=c2/n(-c3ccccc3)nc3n2CCN3C2=NCCN2)cc1 | 113%
CCCCC1COc2cccc3c2N1C=C/C3=C\C(=O)n1ccc2ccccc21 (stereo not drawn) | 69.3%
COc1cc(C)cc2oc3oc(=O)c(-c4nc5ccccc5s4)cc3c(=O)c12 | 94%
O=C(Nc1ccccc1)Nc1ccc(C(=O)/C=C/c2ccc(N3CCCC3)cc2)cc1 | 79.1%
COc1cc(C)cc2oc3oc(=N)c(C(=O)c4ccccc4)cc3c(=O)c12 | 91.8%
CC[C@]12C=CCN3CC[C@@]4(c5ccc(OC)cc5N(C)[C@H]4[C@@](O)(C(=O)OC)[C@@H]1OC(=O)CCC(=O)N[C@H](Cc1c[nH]c4ccccc14)C(=O)OC)[C@@H]32 | -68.8% [100 µM] (active)
CC(=O)OC[C@]12CC[C@@H]([C@@H](C)C(N)=O)[C@@H]1[C@H]1CC[C@@H]3[C@@]4(C)CC[C@H](OC(C)=O)C(C)(C)[C@@H]4CC[C@@]3(C)[C@]1(C)CC2 | -89% [100 µM] (active)
O=c1c2c3c(sc2n2cnnc2n1Cc1ccccc1)CCCC3 | 95.8%
COc1cc2c(c(OC)c1)C1c3cc(OC)ccc3NC(=O)N1CC2 (stereo not drawn) | 75.5%
O=c1cc(-c2ccccc2)oc2cc(OCc3cn(Cc4ccc(F)cc4)nn3)cc(O)c12 | 6.44% [100 µM] (active)
CCN(CC)c1ccc2cc(NC(=O)OCCNC(=O)CCNC(=O)[C@H](CC(C)C)NC(=O)C(C)(C)NC(=O)C(C)(C)NC(=O)[C@H](CC(C)C)NC(=O)CCNC(=O)C(C)(C)NC(=O)[C@H](CC(C)C)NC(=O)CCNC(=O)[C@@](C)(CC)NC(=O)[C@H](C)NC(=O)CCNC(=O)C(C)(C)NC(=O)[C@H](C)NC(=O)[C@@H]3CCCN3C(=O)[C@@](C)(CC)NC(=O)[C@H](Cc3ccccc3)NC(=O)C3CCCN3C(=O)C(C)(C)NC(=O)C3CCCN3C(=O)C(C)(C)NC(C)=O)c(=O)oc2c1 (stereo partly drawn) | -80.4% (active)
CCCCCCCCCCCCCC[n+]1cccc(C(N)=O)c1 | -33.9% (active)
CCOC(CNC(=O)c1cccc([N+](=O)[O-])c1)OCC | 96.8%
COc1ccc(/C=C/C=C\C(=O)c2ccc(-n3ccnc3)cc2)cc1 | 92.8%
CCNc1cc2c(cc1Br)-c1ccccc1C2=O | 92.8%

SMILES | growth
C[n+]1c(-c2ccccc2)c2cc(N)ccc2c2ccccc21 | -19.5% (active)
C/C=C/C1OC23CCCCC2C(C#N)(C(=N)O3)C1(C#N)C#N (stereo not drawn) | 99%
Fc1cc2[nH]ncc2c2c3c(c(-c4cn[nH]c4)nc12)CCCC3 | -14.8% (active)
CCOC(=O)c1nn(C2CCCCO2)c2ccc(NC(=O)CN3CCCC3)cc12 (stereo not drawn) | 102%
Nc1nnc(CSc2nnc3n(Cc4ccccc4)c(=O)c4c5c(sc4n23)CCCC5)s1 | 116%
O=S(=O)(NCc1ccccc1)c1ncnc2nc[nH]c12 | 117%
c1cc2ccc1CNCCN1CCNCc3ccc(cc3)Oc3ccc(cc3)CNCCN(CCNCc3ccc(cc3)O2)CCNCc2ccc(cc2)Oc2ccc(cc2)CNCC1 | -5.04% (active)
CS(=O)(=O)c1cccnn1 | 88.8%
N=C(N)c1ccc(-c2ccc(-c3ccc(-c4cccs4)s3)s2)cc1F | 102%
CCCSc1nc(N)nc2nc[nH]c12 | 249%
C[C@H]1[C@H](C)CC[C@]2(C(=O)O)CC[C@]3(C)C(=CC[C@@H]4[C@@]5(C)C/C(=C/c6cccnc6)[C@H](O)C(C)(C)[C@@H]5CC[C@]43C)[C@H]12 | -24.2% [100 µM] (active)
O=C1CC(c2ccccc2)Cc2nc3ccc(Br)cc3cc21 (stereo not drawn) | 38.8%
C1=C[C@H]2O[C@@H]1c1ccc3[nH]ccc3c12 | 102%
CCN(CC)c1ccc(/C=C/c2ccc3cc(C)ccc3[n+]2CC)cc1 | -2.01% (active)
O=C(Nc1cc(F)cc2cccnc12)c1cnc(N2CCNCC2)cn1 | 59.6%
C=CCCC1(C)NC(=O)NC1=O (stereo not drawn) | 111%
CC(=O)Nc1ccc2nc3ccc(NC(C)=O)cc3[n+](-c3ccccc3)c2c1 | 115%
CCCCCN(CCCCC)CCCCCCCCN1CCCc2ccccc21 | 99.2%
O=C(O)c1cccc(CN2CCN(c3cc4c(cc3F)c(=O)c(C(=O)O)cn4C3CC3)CC2)c1O | 96.3%
